Laboratory results from PubChem BioAssay (NCATS).
Results filed as inconclusive are left out. The source made the active and inactive calls. Unless noted, calls come from the whole dose curve; as a rule, active = well fitted curve in the direction sought with a large enough effect; inconclusive = small, poorly fitted or top-dose-only effect, or another doubt; inactive = no such curve, though single readings can be large; an effect the other way counts as inactive or inconclusive.

Experiments:
[1] = Cell Viability - MRC5 (AID 434; calls by dose curve;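 note: potency is the fitted concentration of half-maximal effect; potency reflects cytotoxicity seen as loss of intracellular ATP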); details: MRC5 lung fibroblast viability, qHTS
Method in brief: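 MRC5 normal human lung fibroblasts, 1500 cells/well, exposed to compound for 40 hr at 37 C. Cellular ATP was read by CellTiter-Glo luminescence; data normalized to DMSO and 100 uM tamoxifen, with AC50 from Hill fits.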

[2] = Cell Viability - HUV-EC-C (AID 542); details: HUV-EC-C endothelial cell viability, qHTS; series mostly up to 92.2 µM; note: % is set by controls: 0 for no effect and ±100 for the full control effect; nearly all actives have a fitted effect of over 35% in size
Method in brief: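 HUV-EC-C human vascular endothelial cells, 1000/well, exposed to compound for 40 hr at 37 °C in complete medium. Intracellular ATP was read by CellTiter-Glo luminescence. AC50 came from Hill-equation fits of concentration-response data.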

[3] = Cellular Toxicity (caspase-3) HepG2 (AID 654); details: HepG2 caspase-3 activation, luminescence; series mostly up to 92.2 µM;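 note: cells exposed to compound for 16 hours before reading; 0% = DMSO alone and 100% = caspase signal from 100 µM tamoxifen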
Method in brief: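 HepG2 cells (1500/well) were treated 16 h at 37 °C in complete medium, then caspase 3/7 activity was read by Caspase-Glo luminescence. Data were normalized to DMSO and 100 uM tamoxifen; AC50 came from Hill-equation fits of qHTS concentration-response.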

[4] = Cellular Toxicity (caspase-3) HUV-EC-C (AID 656); details: HUV-EC-C cells, caspase-3 activation (apoptosis); series mostly up to 92.2 µM
Method in brief: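 qHTS; HUV-EC-C, 1000 cells/well; 5 hr settle, 16 hr cmpd, 37°C; Caspase-Glo 3/7, 20 min RT; luminescence. Norm: DMSO = 0%, tamoxifen 100 uM = 100%. Hill-fit AC50.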

[5] = Cellular Toxicity (caspase-3) SHSY5Y (AID 657); details: SH-SY5Y caspase-3 activation; series mostly up to 91.7 µM
Method in brief: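 qHTS, SH-SY5Y, 1500 cells/well, 5 h pre-incubation 37 °C; compound 16 h 37 °C; Caspase-Glo 3/7 1 h RT; luminescence. Norm.: DMSO = 0, 10 uM staurosporine = 100%. Hill fit → AC50.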

[6] = Cellular Toxicity (caspase-3) Mesangial (AID 660); details: mesangial cells, normalized: DMSO 0%, 100 µM tamoxifen 100%; series mostly up to 91.7 µM
Method in brief: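 Human renal glomerular mesangial cells, 1000/well, 5 h at 37 C before 16 h compound treatment. Caspase-Glo 3/7 luminescence after 20 min; normalized to DMSO and 100 uM tamoxifen, AC50 from Hill fit.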

[7] = Cellular Toxicity (caspase-3) SK-N-SH (AID 661); details: SK-N-SH caspase-3 activation, qHTS, DMSO as zero, staurosporine as full; series mostly up to 91.7 µM
Method in brief: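 Human SK-N-SH neuroblastoma cells, 1500/well, were exposed to compounds for 16 hours at 37 °C. Caspase-Glo 3/7 luminescence was normalized to DMSO (basal) and 10 uM staurosporine (100%), and AC50 came from a Hill fit.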

[8] = Cellular Toxicity (caspase-3) H-4-II-E (AID 663); details: H-4-II-E rat hepatoma; Potency: caspase-3 activation; series mostly up to 92.2 µM;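 note: cells exposed to compound for 16 hr before readout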
Method in brief: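 Rat hepatoma H-4-II-E cells (1500/well) plated 5 hr, then exposed to compound titrations for 16 hr at 37 °C. Caspase-Glo 3/7 luminescence read after 20 min at RT; data normalized to DMSO and 100 uM tamoxifen, AC50 from Hill fits.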

[9] = Cellular Toxicity (caspase-3) N2a (AID 665); details: N2a cells, luminescence, normalized: DMSO 0%, 10 µM staurosporine 100%; series mostly up to 92.2 µM;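 note: compound exposure lasted 16 h at 37 °C before readout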
Method in brief: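 Mouse N2a neuroblastoma cells, 1500 per well, treated 16 h at 37 °C in complete medium; caspase-3/7 activity by Caspase-Glo luminescence after 1 h. Normalized to DMSO and 10 uM staurosporine; AC50 from Hill fits.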

[10] = Cellular Toxicity (caspase-3) NIH 3T3 (AID 666); details: NIH 3T3 caspase-3 activation, apoptosis/toxicity, 0% DMSO, 100% is 100 µM tamoxifen; series mostly up to 92.2 µM;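 note: caspase signal read after 16 h compound exposure; 0% = DMSO basal and 100% = 100 µM tamoxifen stimulation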
Method in brief: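 Mouse NIH 3T3 fibroblasts (1000/well) treated 16 h at 37 C; caspase-3/7 activity measured by Caspase-Glo 3/7 luminescence after 20 min. Normalized to DMSO and 100 uM tamoxifen; AC50 from Hill fits.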

[11] = Cellular Toxicity (caspase-3) Renal Proximal Tubule (AID 667); details: renal proximal tubule cells, primary cells freshly taken from rat; Potency: caspase-3 activation; series mostly up to 91.7 µM;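 note: cells exposed to compound for 16 hours at 37 °C before detection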
Method in brief: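 AC50 derived by standard Hill fit of concentration-response data, normalized between DMSO basal and 10 uM staurosporine as 100% stimulation. Cells: primary rat kidney proximal tubule, 16 h treatment at 37 °C.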

[12] = MultiTox-Fluor Cytotoxicity Assay - LYMP1-001 - Dead Cells (AID 946); details: LYMP1-001 lymphoblastoid cells, dead-cell protease fluorescence; series mostly up to 92.2 µM;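 note: 0% = DMSO and 100% = tetraoctylammonium bromide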
Method in brief: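 LYMP1-001 lymphoblastoid cells (2500/well) treated 16 h at 37 C. Dead-cell protease cleavage of bis-AAF-R110 read at Ex/Em 485/520. Normalized to DMSO and 15 uM tetraoctylammonium bromide; AC50 from Hill fits.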

[13] = MultiTox-Fluor Cytotoxicity Assay - LYMP1-003 - Dead Cells (AID 961); details: LYMP1-003 lymphoblastoid cells, dead-cell protease fluorescence; series mostly up to 92.2 µM;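 note: 0% = DMSO and 100% = tetraoctylammonium bromide; nearly all actives have a fitted effect of over 70% in size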
Method in brief: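 LYMP1-003 human lymphoblastoid cells (2500/well) exposed to compound 16 h at 37 C in complete medium; dead-cell protease read with bis-AAF-R110 fluorescence (Ex/Em 485/520) after 60 min at room temperature. Normalized to DMSO and 15 uM tetraoctylammonium bromide; AC50 from Hill fit.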

[14] = MultiTox-Fluor Cytotoxicity Assay - LYMP1-003 - Live Cells (AID 962); details: LYMP1-003 lymphoblastoid cells, MultiTox-Fluor live-cell protease fluorescence; series mostly up to 92.2 µM;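 note: 0% = DMSO only and full loss = 92 µM tetraoctylammonium bromide; cytotoxic hits lower the live-cell protease signal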
Method in brief: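 LYMP1-003 lymphoblastoid cells, 2500/well in complete medium, treated 16 h at 37 C; live-cell protease cleavage of GF-AFC read by fluorescence (Ex/Em 405/510) after 60 min reagent; AC50 from Hill fits of concentration-response.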

[15] = Cell Viability - LYMP1-003 - Assay at 24 hr (AID 963); details: LYMP1-003 lymphoblastoid cell viability; series mostly up to 92.2 µM;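 note: plate controls were DMSO only for no effect and tetraoctylammonium bromide positive control for full effect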
Method in brief: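 Human lymphoblastoid LYMP1-003 cells, 2500/well, treated 24 h at 37 C in complete medium. Viability read as intracellular ATP by CellTiter-Glo luminescence after 30 min at room temperature; AC50 from Hill-equation fits of qHTS concentration-response.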

[16] = Cell Viability - LYMP1-002 - Assay at 24 hr (AID 993); details: LYMP1-002 lymphoblastoid cells viability; series mostly up to 92.2 µM; note: % is set by controls: 0 for no effect and ±100 for the full control effect
Method in brief: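 Human lymphoblastoid LYMP1-002 cells (2500/well) treated 24 h at 37 °C; viability as intracellular ATP by CellTiter-Glo luminescence. Tetraoctylammonium bromide as positive control; AC50 from Hill-equation fits of qHTS concentration-response.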

[17] = qHTS Assay for Identification of Small Molecule Inducers of Hypoxia Response (AID 2120; active = well fitted curve in the direction sought with a large enough effect in the signal ratio, with a control signal flat, not every such curve was filed as active; the % refers to the signal ratio; note: 0% is about no effect); details: hypoxia response reporter cells, beta-lactamase ratio readout; series mostly up to 104 µM
Method in brief: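 HRE-bla ME-180 cells in Opti-MEM with 0.5% dialyzed FBS, pre-plated 4-5 h, then compound titration for 17 h at 37 degrees Celsius. CCF4 loaded 2.5 h at room temperature; 460/530 nm ratio gave %Activity and AC50 for induction.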

[18] = target: Peroxisome proliferator-activated receptor alpha (Homo sapiens) (UniProt Q07869); assay: qHTS assay for small molecule agonists of the peroxisome proliferator-activated receptor alpha (PPARalpha) signaling pathway (AID 651778); details: PathHunter PPARalpha complementation, chemiluminescence, 6 h; max response: hits give high values; note: % of control where 0% means no effect
Method in brief: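 Enzyme-fragment complementation assay in which ligand-bound PPARalpha translocates and forms an active enzyme that generates chemiluminescence. Cells were plated overnight, exposed to compound for 6 hr at 37 C, and then given detection reagent for 60 min at room temperature.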

[19] = qHTS assay for small molecule agonists of the antioxidant response element (ARE) signaling pathway measured by Nrf2-dependant transcriptional activity - cell viability counter screen (AID 720653; active = well fitted curve in the direction sought with a large enough effect in the repeat runs; an effect the other way counts as inactive or inconclusive; note: % is set by controls: 0 for no effect and ±100 for the full control effect); details: ARE-bla HepG2 viability, CellTiter-Glo ATP luminescence, 16 h; max response: hits give low values
Method in brief: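 ARE-bla HepG2 cells treated with compounds for 16 h at 37C; this counter screen measures viability as intracellular ATP by CellTiter-Glo luminescence after 30 min at room temperature.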

[20] = qHTS assay for cell viability of the p53RE-bla HCT-116 cell line (AID 743292); details: p53RE-bla HCT-116 viability, ATP luminescence, 16 h; series mostly up to 95 µM; note: % is set by controls: 0 for no effect and ±100 for the full control effect; nearly all actives have a fitted effect of over 55% in size
Method in brief: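 ATP-based luminescent viability (CellTiter-Glo, 30 min RT) after 16 h compound treatment at 37 C of p53RE-bla HCT-116 cells, seeded at 4,000 cells/well and rested 5 h before dosing.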

Sequence of Peroxisome proliferator-activated receptor alpha (Homo sapiens) (Q07869 whole entry, looked up, the tested form may be a part): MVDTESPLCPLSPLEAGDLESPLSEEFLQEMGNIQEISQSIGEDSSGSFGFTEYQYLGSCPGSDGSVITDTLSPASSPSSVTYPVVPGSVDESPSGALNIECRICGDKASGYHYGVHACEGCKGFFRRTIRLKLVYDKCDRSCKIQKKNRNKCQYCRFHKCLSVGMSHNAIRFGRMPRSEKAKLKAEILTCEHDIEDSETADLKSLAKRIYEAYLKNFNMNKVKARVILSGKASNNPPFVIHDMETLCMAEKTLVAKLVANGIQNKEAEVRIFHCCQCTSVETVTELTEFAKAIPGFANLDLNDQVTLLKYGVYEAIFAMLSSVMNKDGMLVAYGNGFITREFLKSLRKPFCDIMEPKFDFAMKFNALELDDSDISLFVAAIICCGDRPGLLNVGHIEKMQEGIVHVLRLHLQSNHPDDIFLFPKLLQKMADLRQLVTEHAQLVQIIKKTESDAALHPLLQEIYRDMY

Nc1cnn([C@@H]2O[C@H](CO)[C@@H](O)[C@H]2O)c(=O)n1
inactive: Potency [1] > 92 µM | Potency [2] | Potency [3] | Potency [4] | Potency [5] | outcome [6] | outcome [7] | Potency [8] | outcome [9] | outcome [10] | Potency [11] | Potency [12] | Potency [13] | Potency [14] | Potency [15] | Potency [16] | Potency [17] | max response [18] -1.23% | max response [19] 20.2% | Potency [20]

C/C=C/C=C/C=O
inactive: Potency [1] > 92 µM | Potency [2] | Potency [3] | Potency [4] | Potency [5] | outcome [6] | outcome [7] | Potency [8] | outcome [9] | outcome [10] | Potency [11] | Potency [12] | Potency [14] | Potency [15] | Potency [16] | Potency [17] | max response [18] -0.84% | max response [19] -19.3% | Potency [20]

O=C(O)/C=C/c1ccc(/C=C/C(=O)O)cc1
inactive: Potency [1] > 92 µM | Potency [2] | Potency [3] | Potency [4] | Potency [5] | outcome [6] | outcome [7] | Potency [8] | outcome [9] | Potency [11] | Potency [12] | Potency [13] | Potency [14] | Potency [15] | Potency [16] | Potency [17] | max response [18] -4.38% | max response [19] -1.74% | Potency [20]

CCCCCCc1ccc(-c2ccc(C#N)cc2)cc1
inactive: Potency [1] > 92 µM | Potency [2] | Potency [3] | Potency [4] | Potency [5] | outcome [6] | outcome [7] | Potency [8] | outcome [9] | outcome [10] | Potency [11] | Potency [12] | Potency [13] | Potency [14] | Potency [15] | Potency [16] | Potency [17] | max response [18] -3.23% | max response [19] -11.9% | Potency [20]

c1ccc(CSCc2ccccc2)cc1
inactive: Potency [1] > 92 µM | Potency [2] | Potency [3] | Potency [4] | Potency [5] | outcome [6] | outcome [7] | Potency [8] | outcome [9] | outcome [10] | Potency [11] | Potency [12] | Potency [13] | Potency [14] | Potency [15] | Potency [16] | Potency [17] | max response [18] -0.51% | max response [19] -4.18% | Potency [20]

Oc1ccc(O)c2c(O)cccc12
inactive: Potency [1] > 92 µM | Potency [2] | Potency [3] | Potency [4] | Potency [5] | outcome [6] | outcome [7] | outcome [9] | outcome [10] | Potency [11] | Potency [12] | Potency [13] | Potency [14] | Potency [15] | Potency [16] | Potency [17] | max response [18] 5.73% | max response [19] -23% | Potency [20]

CCCCCCN
inactive: Potency [1] > 92 µM | Potency [2] | Potency [3] | Potency [4] | Potency [5] | outcome [6] | outcome [7] | Potency [8] | outcome [9] | outcome [10] | Potency [11] | Potency [12] | Potency [13] | Potency [14] | Potency [15] | Potency [16] | Potency [17] | max response [18] 1.86% | max response [19] -8.85% | Potency [20]
